# Assay results published in PubChem BioAssay (NCI).
# About 83,000 compounds went through this panel and 20% of them were active in at least one assay; those are over-represented in the sample as a whole.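 Single-dose data. Exposure time 48 hours. Values below 10 considered active.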 Unmarked numbers belong to inactive results. Calls of active or inactive are those of the source.
# Columns and labels:
# Assay in all cases: NCI-60 one-dose screen, 48 h (100 = growth as untreated, 0 = no growth, -100 = all killed)
# Conditions in all cases: 10 µM unless noted
# NCI-H23 lung = tested on: NCI-H23 lung
# NCI-H226 lung = tested on: NCI-H226 lung
# NCI-H322M lung = tested on: NCI-H322M lung
# HOP-62 NSCLC = tested on: HOP-62 NSCLC
# NCI-H460 lung = tested on: NCI-H460 lung
# HOP-92 NSCLC = tested on: HOP-92 NSCLC
# NCI-H522 lung = tested on: NCI-H522 lung
# A549/ATCC NSCLC = tested on: A549/ATCC NSCLC
# 786-0 renal = tested on: 786-0 renal
# COLO 205 colon = tested on: COLO 205 colon
# DU-145 prostate = tested on: DU-145 prostate
# K-562 leukemia = tested on: K-562 leukemia
# MALME-3M melanoma = tested on: MALME-3M melanoma
# MDA-MB-231 breast = tested on: MDA-MB-231 breast
# RXF 393 renal = tested on: RXF 393 renal
# SF-268 CNS = tested on: SF-268 CNS
# SF-295 CNS = tested on: SF-295 CNS
# SF-539 CNS = tested on: SF-539 CNS
# UACC-257 melanoma = tested on: UACC-257 melanoma
# M14 melanoma = tested on: M14 melanoma
SMILES,growth (NCI-H23 lung),growth (NCI-H226 lung),growth (NCI-H322M lung),growth (HOP-62 NSCLC),growth (NCI-H460 lung),growth (HOP-92 NSCLC),growth (NCI-H522 lung),growth (A549/ATCC NSCLC),growth (786-0 renal),growth (COLO 205 colon),growth (DU-145 prostate),growth (K-562 leukemia),growth (MALME-3M melanoma),growth (MDA-MB-231 breast),growth (RXF 393 renal),growth (SF-268 CNS),growth (SF-295 CNS),growth (SF-539 CNS),growth (UACC-257 melanoma),growth (M14 melanoma)
CNS(=O)(=O)Nc1nccc(Cc2c(C)c3ccc(Oc4ncccn4)cc3oc2=O)c1F,24.1%,58%,33.3%,42.8%,61.3%,-4.71% (active),52%,38.3%,68%,8.97% (active),61.3%,26.2%,4.1% (active),41%,44.9%,78%,70.6%,68%,-5.41% (active),13.3%
CC(C)CC(=O)Nc1n[nH]c2c1CN(C(=O)C1CCN(C)CC1)C2(C)C,0.542% (active),7.08% (active),24.4%,-14.3% (active),7.12% (active),-3.08% (active),-27.9% (active),7.25% (active),3.99% (active),-76.4% (active),15.2%,11.1%,34.9%,8.95% (active),-37.2% (active),12.1%,41.6%,-22.3% (active),15.5%,22.2%
CC(C)(C)c1ccc(Cn2cc(CSc3nc4ccccc4s3)nn2)cc1,90.4%,83%,86.2%,87.6%,103%,80.6%,84.4%,83.5%,96.2%,102%,115%,95.6%,94%,86.2%,103%,95.3%,91%,101%,97.3%,97%
O=c1[nH]c([C@@H]2CCCN2)nc2c1oc1ccc(Cl)cc12,60.7%,51.8%,56%,47.2%,34.4%,39.8%,24.7%,37.9%,84.4%,12%,73.1%,43%,64.2%,67.3%,72.4%,65.2%,52.7%,12.6%,64.6%,53.6%
Cc1cc(C(=O)NOCCO)c(Nc2ccc(I)cc2F)n(C)c1=O,25.9%,71.2%,19.8%,38.9%,66.6%,-21.5% (active),55%,32.8%,71.3%,4.04% (active),69.8%,34.2%,-4.71% (active),40.7%,27.3%,78.9%,84%,60.8%,-19.6% (active),7.71% (active)
COc1cccc2cc(-c3nc(C4CCC(C(=O)O)CC4)n4ncnc(N)c34)[nH]c12 (stereo not given),7.94% (active),7.69% (active),9.76% (active),-10% (active),11.1%,-14.5% (active),-1.72% (active),5.25% (active),-5.64% (active),1.83% (active),19.2%,14%,-12% (active),19.2%,-23.8% (active),16.2%,-31.2% (active),-25.6% (active),-22.8% (active),4.34% (active)
COc1cc2ncnc(Nc3ccc(O)cc3)c2cc1OC,104%,95.2%,12.4%,86.5%,103%,78%,11%,45.8%,83.4%,115%,61.3%,73%,102%,88.8%,82.3%,86.6%,98.8%,73.4%,63.7%,79.7%
COc1ccc(COc2cc3oc(=O)c4cc(C(C)O)ccc4c3cc2OC)cc1 (stereo not given),70.8%,55.4%,83.8%,36.9%,58.4%,55.2%,35.1%,48.6%,62.4%,49.3%,94.9%,20.1%,66.8%,67.2%,47.8%,55.8%,49%,60.7%,42.8%,57.6%
CCOC(=O)c1sc(NC(=O)COc2ccc(/C=C3\Cc4ccc(Cl)cc4C3=O)cc2)nc1C,97.1%,97.1%,103%,109%,95%,92.5%,97.2%,104%,110%,118%,117%,102%,110%,90.6%,116%,114%,127%,86.9%,112%,107%
CN1C/C=C\CCOc2cccc(c2)-c2ccnc(n2)Nc2cccc(c2)C1,-56.6% (active),-33.7% (active),-17.7% (active),-44.5% (active),-73.6% (active),-15.5% (active),-70.1% (active),-50.1% (active),-85.9% (active),-81.6% (active),5.04% (active),-18.5% (active),-79.4% (active),-38.6% (active),-86.1% (active),-50.8% (active),-86.3% (active),-91.8% (active),-73.7% (active),-78.4% (active)
NC[C@@](O)(c1ccc(Cl)cc1)c1ccc(-c2cn[nH]c2)cc1,27.4%,43.9%,10.3%,15.2%,23.1%,-1.15% (active),17.7%,18.3%,6.12% (active),-22.8% (active),30.3%,17.2%,-24.7% (active),31.7%,-6.86% (active),35.5%,28.6%,3.43% (active),-23.9% (active),7.61% (active)
O=C(Nc1cccc(Cl)c1)Nc1ncc(CCNc2ncnc3ccsc23)s1,30.6%,10.8%,55.5%,11.8%,20.1%,40.9%,13%,14.9%,42.1%,-4.76% (active),50.6%,13.8%,19%,41.5%,-0.457% (active),39.4%,20%,24%,11.5%,10.3%
C[C@@H](NC(=O)c1ncnc(N)c1Cl)c1ncc(C(=O)Nc2cc(C(F)(F)F)c(Cl)cn2)s1,59.8%,78.6%,80.9%,63.1%,71.6%,64.1%,46%,53.2%,110%,13.2%,94.9%,11.5%,3.24% (active),39%,106%,93%,90.2%,86.4%,-13.9% (active),15%
CN(C)CCOC(=O)Nc1nc2ccc(Sc3ccccc3)cc2[nH]1,44%,61.8%,36.9%,29.1%,13%,41.8%,-24% (active),38.7%,42.2%,8.53% (active),27.2%,15.7%,49.2%,47.8%,14.1%,51%,24.9%,-0.508% (active),49.1%,0.259% (active)
CCN(CC)c1cc2oc3cc(N)cc(=N)c-3nc2cc1C,13.9%,84.9%,91.7%,65.3%,74.6%,82.1%,43.4%,26.1%,62.6%,20.8%,85.7%,24.9%,1.85% (active),26.7%,86.2%,64.5%,48.1%,1.94% (active),32.9%,25.5%
